# In the library only some 21% were active in any assay of this set; here they are far more common.
# HCV inh = qHTS Assay for Inhibitors of Hepatitis C Virus (HCV); Huh7.5.1 HCVcc-Cre infection, luciferase reporter, 44 h; Potency, µM (highest dose often 41.8 µM), for the others: at the top dose activity change, negative = inhibition, actives largely listed as inhibitors; 3.4% of 340,000 active; note: potency is the fitted concentration of half-maximal effect; % is set by controls: 0 for no effect and ±100 for the full control effect
#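 Antiviral activity was scored by luciferase reporter output from cells infected with HCVcc-Cre (~0.5 moi) in presence of compound, 44 h infection period, cells seeded 1,000/well 4 h prior.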
# Shiga toxin inh = A qHTS for Small Molecule Inhibitors of Shiga Toxin; Vero cells, Shiga toxin protein synthesis inhibition reporter; 9.2% of 290,000 active; inhibition, % at 38.7 µM; in the data active = inhibition mostly above about 28%, no sharp cut-off; inactive = mostly below about 43%; note: 0% is about no effect
# AMA1 RON2 block = qHTS for Inhibitors of AMA1-RON; Towards Development of Antimalarial Drug Lead: Primary Screen; 0.2% of 360,000 active; Potency, µM (highest dose often 58.2 µM), for inactives: top-dose activity change, negative = inhibition, actives largely listed as inhibitors; AlphaScreen AMA1-biotinylated RON2 peptide binding; Plasmodium falciparum AMA1 (3D7) - RON2 peptide interaction;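 note: potency is the fitted concentration of half-maximal effect; 0% = vehicle wells and -100% = peptide control; nearly all actives have a fitted effect of over 45% in size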
#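 AMA1 (3D7) with his tag at 25 nM final met compounds first, then biotinylated RON2 peptide at 25 nM; detection used donor plus acceptor beads, 10 µg/mL apiece, read by AlphaScreen after 30 min at room temperature.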
# Pf growth 48h = Primary qHTS for delayed death inhibitors of the malarial parasite plastid, 48 hour incubation | Potency, µM (titrated, usually from 28.7 µM), for inactives: at the top dose activity change, negative = inhibition, most hits filed as inhibitors | AID 504832, 2011 | P. falciparum luciferase growth in erythrocytes, 48 h | 5.9% of 310,000 active; note: potency is the fitted concentration of half-maximal effect; % is set by controls: 0 for no effect and ±100 for the full control effect
#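 Luciferase-expressing parasites in RBCs, 2% Hct / 0.1% parasitemia final; RPMI 1640 + 0.5% Albumax; 37 C, 5% CO2, one generation; luminescence read-out, lower signal = inhibition.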
# Cycloheximide cs = Cycloheximide Counterscreen for Small Molecule Inhibitors of Shiga Toxin; 12% of 300,000 active; max response, %; AID 2314, 2010; cell reporter, cycloheximide protein synthesis inhibition counterscreen; in the data active = max response mostly above about 13%, no sharp cut-off; inactive = mostly below about 14%; note: read at 38.3 µM for the half of the compounds with a filed dose; 0% is about no effect
# Pf growth 96h = Primary qHTS for delayed death inhibitors of the malarial parasite plastid, 96 hour incubation; AID 504834, 2011; Potency, µM (series often up to 28.7 µM), for inactives: top-dose activity change, negative = inhibition, usual class: inhibitors; 6.9% of 320,000 active; P. falciparum luciferase reporter growth, 96 h; note: potency is the fitted concentration of half-maximal effect; % is set by controls: 0 for no effect and ±100 for the full control effect
#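 Parasite growth measured via integrated firefly luciferase reporter in P. falciparum. Infected erythrocytes at 2% hematocrit, 0.05% parasitemia final were treated 96 hours at 37 C under 5% CO2, and luminescence was read.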
# Numbers without * were called inactive; ? = inconclusive; . = not tested or not shown; [ ] = another dose, or the depositor's remark. Unless noted, calls come from the whole dose curve; as a rule, active = well fitted curve in the direction sought with a large enough effect; inconclusive = small, poorly fitted or top-dose-only effect, or another doubt; inactive = no such curve, though single readings can be large; an effect the other way counts as inactive or inconclusive.
SMILES,HCV inh,Shiga toxin inh,AMA1 RON2 block,Pf growth 48h,Cycloheximide cs,Pf growth 96h
CCNC(=O)c1sc(-c2ccccc2)nc1C,-11.1%,65.9*,-1.2%,86.6%,44.5*,.
CC(=O)Nc1ccc(S(=O)(=O)Nc2ccccc2C(=O)N2CCCCC2)cc1,0.6%,-17.4,1.4%,-25.5%,-5.6,0.0%
Cc1cc(C(=O)COC(=O)Cc2n[nH]c(=O)c3ccccc23)c(C)n1-c1cccc(C(F)(F)F)c1,?,-10.9,-2.1%,9.28µM*,-2.2,2.94µM*
Cc1ccc(/C=N/NC(=O)CSc2nc3ccccc3[nH]2)o1,6.6%,21.3,-6.5%,-8.2%,17.9*,?
COc1ccc(CN(C)S(=O)(=O)c2nnc(NC(=O)c3cccc(F)c3)s2)cc1,10.8%,-1.8,-3.8%,14.2%,0.7,56.2%
O=C(Nc1nc2ccccc2n1Cc1ccc(Cl)cc1)c1ccco1,-14.7%,13.7,108.1%,11.7µM*,3.1,-20.0%
CC1CCc2c(cnc3ncnn23)C1 (centres undefined),16.3%,-1.2,15.7%,-4.4%,-2.5,-9.6%
Cc1cccc(N2C(=O)NC(=O)/C(=C\C=C\c3ccco3)C2=O)c1,?,41.9,-8.9%,6.2%,20.2*,34.4%
CC(=O)c1c(C)[nH]c(C(=O)OCc2cccc(C)c2)c1C,15.8µM*,94.5*,0.0%,46.4%,35.7*,103.4%
CC(C)Oc1ccc(CN2CCC2(C)C(=O)Nc2ccc(Cl)c(Cl)c2)cc1 (centres undefined),.,.,5.6%,.,.,.
COCCOC(=O)C1=C(C)N(Cc2ccccc2)C(=O)NC1c1cccc(OC)c1OC (centres undefined),8.3%,-9.6,-8.5%,?,-4.7,1.04µM*
O=C(Cn1ncc2c3ccccc3n(Cc3ccc(Cl)cc3)c2c1=O)NCCCN1CCCC1=O,-23.9%,2.2,0.0%,-21.0%,7.8,13.1µM*
COC(=O)c1cccc(/C=N/NC(N)=S)c1O,-29.8%,25.5,-1.3%,?,27.2*,?
Cc1cccc(NC(=S)NNC(=S)NCc2ccccc2)c1,?,48.5,22.2%,.,44.3*,1.6%
Cc1ccc(S(=O)(=O)N2CCOCC2)cc1NC(=O)CNCC1CCCCC1,-9.9%,-8.7,-3.2%,6.5%,-2.8,?
Cn1cc(C(=O)C(=O)NC2CC2)c2ccccc21,1.5%,.,-21.5%,.,.,.
CCN1C(=O)[C@H]2[C@@H](c3ccc(-c4ccc(Cl)c(Cl)c4)c(OC)c3)N[C@@](C)(C(=O)OC)[C@H]2C1=O,-17.5%,.,-0.8%,2.08µM*,.,0.928µM*
NC(=S)N/N=C/c1ccc(-c2cc(Cl)cc(Cl)c2)o1,-9.8%,-9.3,-9.8%,?,11.5,.
COc1cccc(NC(=O)N2CCOCC2)c1,8.5%,-3.1,3.8%,19.7%,-4.6,6.7%
CCCCCN(C(=O)NC(=O)Nc1ccc(C)cc1)S(=O)(=O)c1ccccc1,5.0%,2.9,-3.4%,26.1%,19.8*,61.2%
O=C(CN1CCN(C(=O)c2ccco2)CC1)Nc1cc(C(F)(F)F)ccc1Cl,13.0%,-1.6,5.9%,1.65µM*,6.5,.
Cc1ccc(C)c(OCc2cc(C(=O)N3CCN(C4CCCCC4)CC3)no2)c1,.,.,-14.6%,.,.,.
Cc1ccc2c(C)c(C(=O)Nc3nnc(C)s3)oc2c1,2.7%,16.1,3.8%,21.3%,-2.3,.
CC(=O)c1c(C)[nH]c(C(=O)OCc2ccc(Br)cc2)c1C,4.47µM*,69.1*,7.8%,33.5%,44.5*,46.3%
Nc1c2c(nc3ccccc13)CCCC2,?,-5.1,6.3%,?,7.2,8.49µM*
SMILES,HCV inh,Shiga toxin inh,AMA1 RON2 block,Pf growth 48h,Cycloheximide cs,Pf growth 96h
Oc1ccc(N2CCN(Cc3cc4c(cc3Br)OCCO4)CC2)cc1,5.6%,-1.7,-18.5%,11.7µM*,-3.3,13.1µM*
CCOC(=O)/C(C#N)=C\c1ccc(CC)s1,-8.8%,101.9*,-0.4%,17.3%,79.6*,15.6%
O=C(Nc1cccnc1Cl)c1cc(-c2ccc(F)cc2)on1,11.2%,13.6,-3.4%,12.6%,10.2,4.7%
CCOC(=O)CC(=O)CSc1nnc(Cn2c(=O)sc3ccccc32)n1C,-2.7%,-17.0,-0.6%,-13.2%,-3.0,108.3%
C=C(C)CNC(=S)N/N=C/c1ccc([N+](=O)[O-])cc1,-20.1%,-3.9,58.4%,11.7µM*,8.1,14.5%
Cc1ccc(/C=C/c2onc(C)c2S(=O)(=O)N2CCC(C(=O)N3CCCCC3)CC2)cc1,8.2%,-0.9,-8.1%,?,-2.2,-13.1%
Cc1cc(C)nc(-n2nc(C)cc2NC(=O)c2cccc(S(=O)(=O)N(C)C)c2)n1,-14.9%,7.3,3.7%,?,-4.2,2.3%
O=C1Nc2ccccc2C12OCC(COc1ccc(Cl)cc1)O2 (centres undefined),12.6µM*,11.2,9.5%,12.4%,7.5,.
CCOC(=O)c1cccc(NC(=O)CCc2ccccc2)c1,-13.1%,55.1,3.2%,26.4%,16.0*,7.1%[5.75 µM]
COc1ccc2nc(NC(=O)c3ccccc3-c3ccccc3C(=O)O)sc2c1,-22.0%,12.7,1.0%,7.1%,11.2,?
Cc1cc(C)c(C(=O)N2CCC(N3CCC(C(=O)NC(C)C)CC3)CC2)o1,22.8%,10.5,-12.6%,?,-0.7,11.7µM*
NS(=O)(=O)c1ccc(CCNC(=O)c2ccc3c(c2)OCO3)cc1,2.8%,-4.7,-6.9%,24.1%,-3.8,?
CC(C)C[C@H]1CN(CCCC[C@H]2CNC(=O)C(=O)N2CCc2ccccc2)C(=O)C(=O)N1CCC1CCCCC1,.,.,5.8%,.,.,.
COc1ccc(NC(=S)N2CCC(NC(=O)c3ccc(F)cc3)CC2)cc1,-7.7%,-3.1,-17.2%,-20.2%,-3.5,13.2%
C=C1C=CS(=O)(=O)N(C(C)C(=O)OC)C1 (centres undefined),.,-9.1,.,.,0.4,.
O=C(Nc1cccc(S(=O)(=O)N2CCCC2)c1)c1ccc(Cl)nc1,?,.,-7.6%,.,.,.
CC1CCCCN1C(=O)c1cccc(NC2=C(Cl)C(=O)N(Cc3ccccc3)C2=O)c1 (centres undefined),?,.,-2.4%,?,.,?
CC1CN(c2ccc([N+](=O)[O-])c(NCCOc3ccc(Cl)cc3)c2)CC(C)N1 (centres undefined),8.91µM*,-17.1,-27.8%,?,-2.6,223.2%
Nc1c(C(=O)c2ccccc2O)cnn1-c1ccc(S(=O)(=O)N2CCOCC2)cc1[N+](=O)[O-],.,22.3,.,0.3%,5.1,-17.6%

# Assay outcomes from PubChem BioAssay.
